According to PubChem BioAssay AID1159580 (chemical genetic matrix, 2015):
In all, about 5,500 compounds went through this assay and about 2,000 (36%) were called active. Another 18% or so got no clear call; they are omitted. Cut-off read from the data, not from the text of the source: active = normalized growth mostly below about 0.91 (no sharp cut-off); inconclusive = no clear call, values can overlap the other calls; inactive = mostly above about 0.92. This is one part of the list.

Test: chemical genetic growth profiling, strain panel (AID 1159580);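 note: tested at 20 µM; growth read once vehicle control cultures reached saturation at 30 °C; 1 = growth at the plate median or of vehicle wells; lower values mean less growth of the strain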
Conditions: growth OD

Measured: normalized growth

COc1ccc(-c2cc(=O)c3c(O)cc(O[C@@H]4O[C@H](CO[C@H]5O[C@H](C)[C@@H](O)[C@H](O)[C@@H]5O)[C@@H](O)[C@H](O)[C@H]4O)cc3o2)cc1O
inactive: S. cerevisiae deletion strains, locus YKL009W, strain mrt4, hits give low values 0.981 | S. cerevisiae deletion strains, locus YKL068W, hits give low values 0.973 | S. cerevisiae deletion strains, locus YKL085W, strain MDH1 (second series), hits give low values 0.991 | S. cerevisiae deletion strains, locus YKL085W, strain MDH1, hits give low values 0.991 | S. cerevisiae deletion strains, locus YKL160W, strain elf1, hits give low values 1 | S. cerevisiae deletion strains, locus YKL190W, strain CNB1, hits give low values 0.994 | S. cerevisiae deletion strains, locus YKR001C, strain vps1, hits give low values 1.02 | S. cerevisiae deletion strains, locus YKR026C, strain gcn3, hits give low values 1.01 | S. cerevisiae deletion strains, locus YKR091W, strain srl3, hits give low values 1.02 | S. cerevisiae deletion strains, locus YLL001W, strain dnm1, hits give low values 1 | S. cerevisiae deletion strains, locus YLL026W, hits give low values 1.01 | S. cerevisiae deletion strains, locus YLL041C, strain sdh2, hits give low values 1.01 | S. cerevisiae deletion strains, locus YLR027C, strain aat2, hits give low values 1.01 | S. cerevisiae deletion strains, locus YLR039C, strain RIC1, hits give low values 0.954 | S. cerevisiae deletion strains, locus YLR058C, strain SHM2, hits give low values 0.986 | S. cerevisiae deletion strains, locus YLR102C, strain apc9, hits give low values 0.996 | S. cerevisiae deletion strains, locus YLR113W, strain HOG1, hits give low values 1.03 | S. cerevisiae deletion strains, locus YLR221C, strain rsa3, hits give low values 1.01 | S. cerevisiae deletion strains, locus YLR258W, strain gsy2, hits give low values 1.03 | S. cerevisiae deletion strains, locus YLR262C, strain YPT6 (second series), hits give low values 1.03 | S. cerevisiae deletion strains, locus YLR262C, strain YPT6, hits give low values 0.949 | S. cerevisiae deletion strains, locus YLR268W, strain sec22, hits give low values 1 | S. cerevisiae deletion strains, locus YLR320W, strain mms22, hits give low values 1.03 | S. cerevisiae deletion strains, locus YLR330W, strain CHS5, hits give low values 0.981 | S. cerevisiae deletion strains, locus YLR342W, strain FKS1 (second series), hits give low values 1.01 | S. cerevisiae deletion strains, locus YLR342W, strain FKS1, hits give low values 1.03 | S. cerevisiae deletion strains, locus YLR357W, strain rsc2, hits give low values 1.03 | S. cerevisiae deletion strains, locus YLR370C, strain arc18, hits give low values 1.01 | S. cerevisiae deletion strains, locus YLR371W, strain rom2, hits give low values 0.999 | S. cerevisiae deletion strains, locus YLR384C, strain iki3, hits give low values 1.03 | S. cerevisiae deletion strains, locus YLR418C, strain cdc73, hits give low values 0.979 | S. cerevisiae deletion strains, locus YML016C, strain PPZ1, hits give low values 0.994 | S. cerevisiae deletion strains, locus YML032C, strain rad52, hits give low values 1.02 | S. cerevisiae deletion strains, locus YML120C, strain ndi1, hits give low values 1.01 | S. cerevisiae deletion strains, locus YML124C, strain tub3, hits give low values 1 | S. cerevisiae deletion strains, locus YMR058W, strain fet3, hits give low values 1.01 | S. cerevisiae deletion strains, locus YMR078C, strain ctf18, hits give low values 0.993 | S. cerevisiae deletion strains, locus YMR125W, strain sto1, hits give low values 1.03 | S. cerevisiae deletion strains, locus YMR129W, hits give low values 1 | S. cerevisiae deletion strains, locus YMR205C, strain PFK2, hits give low values 1.03 | S. cerevisiae deletion strains, locus YMR223W, strain ubp8, hits give low values 0.989 | S. cerevisiae deletion strains, locus YMR231W, strain pep5, hits give low values 1.02 | S. cerevisiae deletion strains, locus YMR307W, strain GAS1, hits give low values 1.07 | S. cerevisiae deletion strains, locus YNL067W, strain RPL9B, hits give low values 1.04 | S. cerevisiae deletion strains, locus YNL071W, strain lat1, hits give low values 1.03 | S. cerevisiae deletion strains, locus YNL128W, strain TEP1, hits give low values 1.01 | S. cerevisiae deletion strains, locus YNL183C, strain NPR1, hits give low values 0.989 | S. cerevisiae deletion strains, locus YNL209W, strain ssb2, hits give low values 1.01 | S. cerevisiae deletion strains, locus YNL233W, strain BNI4, hits give low values 1.01 | S. cerevisiae deletion strains, locus YNL248C, strain rpa49, hits give low values 1 | S. cerevisiae deletion strains, locus YNL250W, strain rad50, hits give low values 1 | S. cerevisiae deletion strains, locus YNL271C, strain bni1, hits give low values 0.999 | S. cerevisiae deletion strains, locus YNL298W, strain CLA4, hits give low values 0.985 | S. cerevisiae deletion strains, locus YNL307C, strain MCK1, hits give low values 1 | S. cerevisiae deletion strains, locus YNL322C, strain KRE1 (second series), hits give low values 1.02 | S. cerevisiae deletion strains, locus YNL322C, strain KRE1, hits give low values 1 | S. cerevisiae deletion strains, locus YNR049C, strain mso1, hits give low values 1.01 | S. cerevisiae deletion strains, locus YNR052C, strain pop2, hits give low values 1 | S. cerevisiae deletion strains, locus YOL006C, strain TOP1, hits give low values 1.08 | S. cerevisiae deletion strains, locus YOL012C, strain htz1 1.47 | S. cerevisiae deletion strains, locus YOL147C, strain pex11, hits give low values 0.974 | S. cerevisiae deletion strains, locus YOR001W, strain rrp6, hits give low values 1.03 | S. cerevisiae deletion strains, locus YOR061W, strain CKA2, hits give low values 0.993 | S. cerevisiae deletion strains, locus YOR069W, strain VPS5, hits give low values 0.987 | S. cerevisiae deletion strains, locus YOR070C, strain gyp1, hits give low values 1.02 | S. cerevisiae deletion strains, locus YOR080W, strain dia2, hits give low values 1.03 | S. cerevisiae deletion strains, locus YOR083W, strain WHI5, hits give low values 0.992 | S. cerevisiae deletion strains, locus YOR106W, strain vam3, hits give low values 0.983 | S. cerevisiae deletion strains, locus YOR136W, strain idh2, hits give low values 1.01 | S. cerevisiae deletion strains, locus YOR144C, strain elg1, hits give low values 1 | S. cerevisiae deletion strains, locus YOR184W, strain ser1, hits give low values 1.01 | S. cerevisiae deletion strains, locus YOR231W, strain MKK1, hits give low values 1 | S. cerevisiae deletion strains, locus YOR265W, strain rbl2, hits give low values 1.02 | S. cerevisiae deletion strains, locus YOR270C, strain vph1, hits give low values 0.983 | S. cerevisiae deletion strains, locus YOR290C, strain snf2, hits give low values 1.02 | S. cerevisiae deletion strains, locus YOR316C, strain cot1, hits give low values 0.997 | S. cerevisiae deletion strains, locus YPL051W, strain arl3, hits give low values 1.01 | S. cerevisiae deletion strains, locus YPL055C, strain LGE1, hits give low values 1.07 | S. cerevisiae deletion strains, locus YPL078C, strain atp4, hits give low values 0.998 | S. cerevisiae deletion strains, locus YPL106C, strain sse1, hits give low values 1.05 | S. cerevisiae deletion strains, locus YPL240C, strain hsp82, hits give low values 1.03 | S. cerevisiae deletion strains, locus YPL241C, strain CIN2, hits give low values 0.986 | S. cerevisiae deletion strains, locus YPL256C, strain CLN2, hits give low values 0.987 | S. cerevisiae deletion strains, locus YPR119W, strain clb2, hits give low values 1 | S. cerevisiae deletion strains, locus YPR141C, strain kar3, hits give low values 0.972 | S. cerevisiae deletion strains, locus YPR163C, strain tif3, hits give low values 0.992 | S. cerevisiae deletion strains, locus YPR167C, strain met16, hits give low values 1.01 | S. cerevisiae deletion strains, strain wtn01, hits give low values 0.997 | S. cerevisiae strains, strain wild type, hits give low values 1
